Several values for one entry are separate records, joined by “and”; a condition that tells them apart may be missing. Equal entries are not always repeated. Where a structure was tested more than once in an assay, its records may differ in their call. Activity calls are given as the source filed them. Rule for the calls: active = hit-call score of the fitted dose curve at least 0.9, where 1 is the maximum; inactive = score below 0.9.
Assay: BSK_IMphg_SRB.Mphg: Macrophage Viability Assessment in the BioMAP Diversity Plus: IMphg Assay (AID 2284295)
Conditions: primary human endothelial cells with macrophages
Protocol: BSK_IMphg is a cell-based, multiplexed-readout assay that uses venular endothelial cells and macrophages, a human vascular primary cell, with measurements taken at 24 hours after chemical dosing in a microplate: 96-well plate.BSK_IMphg_SRB.Mphg is an assay component measured in the BSK_IMphg assay. It measures […] related to cell death using Sulforhodamine staining technology.Data from the assay component BSK_IMphg_SRB.Mphg was analyzed at the endpoint, BSK_IMphg_SRB.Mphg, in the positive analysis fitting direction relative to DMSO as the negative control and baseline of activity. Using a type of viability reporter, gain or loss-of-signal activity can be used to understand protein changes. To generalize the intended target to other relatable targets, this assay endpoint is annotated to the 'cell morphology' intended target family, where the subfamily is 'cell conformation'.
The levels of cell surface (or secreted, indicated by the prefix "s") biomarker endpoints were measured by ELISA. Overt cytotoxicity to cells in confluent adherent cultures (all systems other than the BT system) was assessed by measuring total protein levels using sulforhodamine B (SRB) staining in parallel cultures at the time of biomarker measurements, indicated as SRB endpoints. For proliferation assays for adherent cell types, individual cell types are cultured at sub-confluence and relative cell numbers quantified by SRB staining at time points optimized for each system (48 h: 3C and CASM3C systems; 72 h: BT and HDF3CGF systems; 96 h: SAg system). SRB was performed by staining cells with 0.1% SRB after fixation with 10% TCA and reading wells at 560 nm.Viability and proliferation of PBMC (T cells) was quantified by Alamar Blue reduction for the SAg and BT systems. For PBMC viability (referred to as PBMC Cytotoxicity within the assay endpoint names), cells were plated (75,000/well in a 96-well plate) and then chemical samples added for 1 h before addition of activators, SEB and TSST-1 (20 ng/mL final concentration each). Cells were incubated for 90 h. Then, Alamar Blue (20 uL/well) (Invitrogen, Cat DAL1100) was added for 6 h, and the plates were read with a fluorescence microplate reader at 546/580 nm (excitation/emission). For PBMC proliferation, cells were plated and activated as above but incubated for only 16 h prior to addition of Alamar Blue. Plates were read after 6 h.

Compound | outcome | AC50
O=C(O)C(F)(F)C(F)(F)C(F)(F)C(F)(F)C(F)(F)C(F)(F)C(F)F | inactive | 
OCCCC(F)(F)C(F)(F)C(F)(F)C(F)(F)C(F)(F)C(F)(F)C(F)(F)C(F)(F)F |  | 16.7 µM (active) and 30 µM (active)
O=S(=O)(Cl)C(F)(F)C(F)(F)C(F)(F)C(F)(F)C(F)(F)C(F)(F)C(F)(F)C(F)(F)F | inactive | 
C=CC(=O)OCC(F)(F)C(F)(F)C(F)(F)COC(=O)C=C | inactive | 39.4 µM (active)
C=CC(=O)OCC(F)(F)C(F)(F)C(F)(F)C(F)(F)C(F)(F)C(F)(F)C(F)(F)C(F)F | inactive | 7.9 µM (active)
CO[Si](C)(CCC(F)(F)C(F)(F)C(F)(F)C(F)(F)C(F)(F)C(F)(F)F)OC | inactive | 
NCC(F)(F)C(F)(F)C(F)(F)C(F)(F)C(F)(F)C(F)(F)C(F)(F)C(F)(F)F | inactive | 
O=S(=O)(O)CCC(F)(F)C(F)(F)C(F)(F)C(F)(F)F | inactive | 
O=C(O)C(F)(F)OC(F)(F)C(F)(F)OC(F)(F)C(F)(F)OC(F)(F)F | inactive | 
NCC(F)(F)C(F)(F)C(F)(F)C(F)(F)C(F)(F)C(F)(F)F | inactive | 
FC(F)(F)C(F)(F)C(F)(F)CC1CO1 (stereo not given) | inactive | 
O=C(Cl)C(F)(F)C(F)(F)C(F)(F)C(F)(F)C(F)(F)C(F)(F)F | inactive | 
FC(F)(F)C(F)(F)C(F)(F)C(F)(F)C(F)(F)C(F)(F)CC[Si](Cl)(Cl)Cl | inactive | 0.0514 µM (active)
CCN(CCO)S(=O)(=O)C(F)(F)C(F)(F)C(F)(F)C(F)(F)C(F)(F)C(F)(F)C(F)(F)C(F)(F)F | inactive | 44.2 µM (active)
O=S(=O)(OCC(F)(F)F)C(F)(F)C(F)(F)C(F)(F)C(F)(F)F | inactive | 
OCC(O)CC(F)(F)C(F)(F)C(F)(F)C(F)(F)F (stereo not given) | inactive | 
C=C(C)C(=O)OCC(F)(F)C(F)(F)C(F)(F)C(F)F | inactive | 
OCC(O)CC(F)(F)C(F)(F)C(F)(F)C(F)(F)C(F)(F)C(F)(F)C(F)(F)C(F)(F)F (stereo not given) | inactive | 

Compound | outcome | AC50
OCC(F)(F)C(F)(F)C(F)(F)C(F)(F)C(F)(F)C(F)(F)CO | inactive | 
OC(O)C(F)(F)C(F)(F)F | inactive | 
O=C(O)CCC(F)(F)C(F)(F)C(F)(F)C(F)(F)C(F)(F)C(F)(F)C(F)(F)F | inactive | 4.29 µM (active)
O=C(Cl)C(F)(F)C(F)(F)C(F)(F)C(F)(F)C(F)(F)C(F)(F)C(F)(F)F | inactive | 
CCOC(=O)CC(=O)C(F)(F)C(F)(F)F | inactive | 
NC(=O)C(F)(F)C(F)(F)C(F)(F)C(F)(F)C(F)(F)C(F)(F)C(F)(F)F | inactive | 
CN(C(=O)C(F)(F)C(F)(F)C(F)(F)F)[Si](C)(C)C | inactive | 
NC(=O)C(F)(F)C(F)(F)C(F)(F)C(F)(F)C(N)=O | inactive | 
NS(=O)(=O)C(F)(F)C(F)(F)C(F)(F)C(F)(F)C(F)(F)C(F)(F)F | inactive | 
C[Si](Cl)(Cl)CCC(F)(F)C(F)(F)C(F)(F)C(F)(F)C(F)(F)C(F)(F)F | inactive | 
OCC(F)(F)C(F)(F)C(F)(F)C(F)(F)C(F)(F)C(F)(F)C(F)(F)C(F)(F)CO |  | 46 µM (active) and 39.8 µM (active)
CNS(=O)(=O)C(F)(F)C(F)(F)C(F)(F)C(F)(F)C(F)(F)C(F)(F)C(F)(F)C(F)(F)F | inactive | 
O=C(O)C(F)(F)C(F)(F)C(F)(F)OC(F)(C(F)(F)F)C(F)(F)F | inactive | 
O=C(O)CCC(F)(F)C(F)(F)C(F)(F)F | inactive | 
O=S(=O)(O)CCC(F)(F)C(F)(F)C(F)(F)C(F)(F)C(F)(F)C(F)(F)C(F)(F)C(F)(F)F | inactive | 
C=CC(=O)OCCC(F)(F)C(F)(F)C(F)(F)C(F)(F)F | inactive | 
NC(=O)C(F)(F)C(F)(F)C(F)(F)C(F)F | inactive | 
